A number with no mark means an inactive call. The source made the active and inactive calls. Calls come from the whole dose curve; as a rule, active = well fitted curve in the direction sought with a large enough effect in the repeat runs; inconclusive = weak or mixed curves; inactive = flat fitted curve, though single readings scatter.
Experiment: qHTS assay to test for compound auto fluorescence at 590 nm (red) in HEK293 cells (AID 720679)
Conditions: red autofluorescence 540/590 nm; series mostly up to 91.3 µM; fluorescence, % of fluorescent control: at the top concentration
Excerpt: National Center for Advancing Translational Sciences [NCATS]
NIH Chemical Genomics Center [NCGC]
U.S. Environmental Protection Agency [EPA]
National Institutes of Environmental Health Sciences [NIEHS]
National Toxicology Program [NTP]
U.S. Food and Drug Administration [FDA]
Compound auto fluorescence often interferes with screening of the compound library against various biological targets and signaling pathways. Some of these compounds may have fluorophoric properties. Such properties may interfere with the assay outputs resulting in false positives and/or negatives. To decrease such complications and ensure the compound activities are relevant in terms of biological response, the Tox21 10K compound library was screened for auto fluorescence.
From the fluorophores used as reporter signals in our screening assays, the auto fluorescence equivalencies of compounds against three fluorophores have been evaluated: Triamterene, Fluorescein and Rose Bengal sodium for blue, green and red fluorescence, respectively. The fluorescence intensities were measured using Excitation/Emission wavelengths at 405/460nm, 485/535nm and 540/590nm for blue, green and red labels, respectively. This assay includes the red fluorescence data.
Tox21 Assay Protocol Summary:
2,000 HEK293 cells in 5 uL of culture medium containing 10% dialyzed FBS per well were dispensed into black wall/clear bottom 1536-well plates using a Multidrop Combi Dispenser (Thermo Scientific). The assay plates were incubated for 4-5 hr at 37C to allow cell attachment to the well bottom, followed by the transfer of 23 nL compound or DMSO vehicle by a pintool work station (Kalypsys, San Diego, CA). After the assay plates were incubated overnight at 37C and 5% CO2, fluorescence intensities in the assay plates were measured by an Envision (PerkinElmer, Shelton, CT) plate reader using three labels for measuring blue, green and red fluorescence at […] 460, 535 and 590nm respectively.
% is set by controls: 0 for no effect and ±100 for the full control effect.

In order of falling “fluorescence, % of fluorescent control” value:
1. CNN  -0.209% [at 95.7 µM]
2. [C-]1=CC=CC1.[Cl][Zr+2][Cl].c1cc[cH-]c1  -0.444% [at 95.7 µM]

In order of rising “fluorescence, % of fluorescent control” value:
1. CCCCC(CC)COC(=O)c1ccccc1C(=O)OCC(CC)CCCC (stereo not given)  -0.896%
2. CCO/N=C(\CC)C1=C(O)CC(c2c(C)cc(C)cc2C)CC1=O (stereo not given)  -0.551%
3. CCCCn1cc[n+](C)c1.[Cl][Fe-]([Cl])([Cl])[Cl]  -0.493%
4. Cc1cc2c3c(c1)C(c1ccccc1)=N[C@@H](NC(=O)c1ccncc1)C(=O)N3CC2  -0.409%
5. N#CSCc1ccccc1  -0.378%
6. CCCCc1ccccc1  -0.304%
7. c1csc(-c2ccc(-c3cccs3)s2)c1  -0.225%
8. CC(C)[C@@H](Nc1ccc(C(F)(F)F)cc1Cl)C(=O)OC(C#N)c1cccc(Oc2ccccc2)c1 (stereo not given in full)  -0.215%
9. CCCCCCC[CH2][Sn]([Cl])([Cl])[CH2]CCCCCCC  -0.202%
10. CO/N=C(\C(=O)OC)c1ccccc1CO/N=C(\C)c1cccc(C(F)(F)F)c1  -0.127%
11. CCOP(=O)(OCC)Oc1cc(C)nc(C(C)C)n1  -0.119%
12. COCCC#N  -0.105%
13. Cc1ccc(C)c2ccccc12  -0.067%
14. CCNS(=O)(=O)C(F)(F)C(F)(F)C(F)(F)C(F)(F)C(F)(F)C(F)(F)C(F)(F)C(F)(F)F  -0.0469%
15. CCC(C)c1cccc(C(C)CC)c1O (stereo not given)  -0.0428%
16. CCOP(=O)(OCC)Oc1nc(Cl)c(Cl)cc1Cl  -0.03%
17. CC(=O)[O][Pb]([c]1ccccc1)([c]1ccccc1)[c]1ccccc1  -0.0266%
18. Brc1ccc(Oc2ccc(Br)cc2Br)c(Br)c1  -0.0153%
19. Cc1ccccc1OP(=O)(Oc1ccccc1C)Oc1ccccc1C  0.0303%
20. CCC[CH2][Sn]([CH2]CCC)([O]C(C)=O)[O]C(C)=O  0.0307%
21. Cc1nn(-c2cc(NS(C)(=O)=O)c(Cl)cc2Cl)c(=O)n1C(F)F  0.047%
22. COP(=O)(OC)Oc1ccc([N+](=O)[O-])cc1  0.0932%
23. O=[N+]([O-])c1ccccc1-c1ccccc1  0.165%
24. O=[N+]([O-])c1ccc(CCl)cc1  0.245%
25. COC(=O)/C=C(\C)OP(=O)(OC)OC  0.352%
26. CC(=O)[O][Sn]([c]1ccccc1)([c]1ccccc1)[c]1ccccc1  0.407%
27. CC(C)Br  0.67%
28. Nc1nc(N)c(N)c(N)n1  1.91%

For `O=Cc1ccccc1`, the outcome was “inactive”.
For `CC(C)N(C(=O)CCl)c1ccccc1`, the outcome was “inactive”.
With `CCCCCCCCCCCCCCn1cc[n+](C)c1` the outcome was “inactive”.
For `CCN(CC)C(=S)S`, the outcome was “inactive”.
In the case of `Clc1ccc(C(c2ccc(Cl)cc2)C(Cl)Cl)cc1`, the outcome is reported as “inactive”.
With `c1ccc(N=NNc2ccccc2)cc1` the outcome was “inactive”.

In order of falling “fluorescence, % of fluorescent control” value:
1. Cc1ccc2cc3c(ccc4ccccc43)c3c2c1CC3  0.397% [at 46 µM]
2. CCCCN(CCCC)C(=S)[S-].CCCCN(CCCC)C(=S)[S-].[Ni+2]  0.0593% [at 46 µM]
3. O=C(N[C@H]1N=C(c2ccccc2F)c2cccc3c2N(CC3)C1=O)c1cc2ccccc2[nH]1  -0.014% [at 46 µM]
4. Fc1ccc(C(OCCN2CCN(CCCc3ccccc3)CC2)c2ccc(F)cc2)cc1  -0.0257% [at 46 µM]

Source: PubChem BioAssay (Tox21)
